Experimental data published in PubChem BioAssay AID540321 (Johns Hopkins Ion Channel Center, 2011).
Active and inactive are the calls of the source.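 Rule for the calls: active = Inhibition of the Kir2.1 potassium channel over 30% at some tested dose, plus a fitted dose response curve; inactive = no Kir2.1 inhibition at any dose, or no curve fitted.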

biological target: Inward rectifier potassium channel 2 (Mus musculus) (UniProt P35561); experiment: Kir2.1 channel inhibition, specificity check, SAR follow-up, selectivity assay for KCNK9 inhibitor project, cell-based, FluxOR thallium flux, CRC round 2 (AID 540321); conditions: Kir2.1-expressing cells; series mostly up to 30 µM
Sequence (P35561 whole entry, looked up): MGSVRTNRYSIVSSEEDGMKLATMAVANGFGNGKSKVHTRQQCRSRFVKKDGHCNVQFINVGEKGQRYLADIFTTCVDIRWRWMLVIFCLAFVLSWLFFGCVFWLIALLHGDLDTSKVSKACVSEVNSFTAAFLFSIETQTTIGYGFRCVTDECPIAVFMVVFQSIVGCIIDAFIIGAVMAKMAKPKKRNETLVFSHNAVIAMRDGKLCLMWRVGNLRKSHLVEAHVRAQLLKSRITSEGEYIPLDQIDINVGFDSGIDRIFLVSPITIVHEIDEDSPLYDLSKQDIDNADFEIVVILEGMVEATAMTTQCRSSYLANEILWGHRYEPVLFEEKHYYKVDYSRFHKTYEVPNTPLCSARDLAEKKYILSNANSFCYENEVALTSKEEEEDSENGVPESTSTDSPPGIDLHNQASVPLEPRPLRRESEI

outcome, inactive:
COc1ccccc1C(=O)Nc1cccc(NC(=O)c2ccccc2OC(F)(F)F)c1
COc1ccccc1NC(=O)c1cccc(NC(=O)C2CCCCC2)c1
Cc1ccccc1-c1n[nH]c(=S)n1C(C)C1CC2CCC1C2 (stereo not given)
Cc1cccc(C(=O)Nc2cccc(NC(=O)c3cccs3)c2)c1
Cc1cccc(C(=O)Nc2cccc(NC(=O)C3CCCCC3)c2)c1
CC(C1CC2CCC1C2)n1c(-c2ccc(Cl)cc2)n[nH]c1=S (stereo not given)
Cc1cccc(C(=O)Nc2cccc(NC(=O)c3ccccc3C(C)C)c2)c1
CCOc1ccccc1NC(=O)c1cccc(NC(=O)c2cccc(OC)c2)c1
O=C(Nc1cccc(NC(=O)c2ccccc2)c1)c1ccccc1
O=C(Nc1cccc(NC(=O)c2ccoc2)c1)c1ccccc1
O=C(Nc1cccc(NC(=O)c2cccc(C(F)(F)F)c2)c1)c1ccccc1
Cc1cccc(S(=O)(=O)Nc2cccc(NC(=O)c3ccccc3)c2)c1
COc1cccc(OC)c1C(=O)Nc1cccc(NC(=O)c2cccc(C)c2)c1
COc1cccc(C(=O)Nc2cccc(NC(=O)c3cccc(C)c3)c2)c1
CCOc1ccccc1NC(=O)c1cccc(NC(=O)CC2CCCCC2)c1
COc1ccccc1NC(=O)c1cccc(NC(=O)C2CCCC2)c1
COc1ccccc1NC(=O)c1cccc(NC(=O)CC2CCCC2)c1
O=C(Nc1cccc(NC(=O)c2cccc(F)c2)c1)c1ccccc1
CCOc1ccccc1NC(=O)c1cccc(NC(=O)C2CCCC2)c1
CC(C1CC2CCC1C2)n1c(-c2ccccc2Cl)n[nH]c1=S (stereo not given)
O=C(Nc1cccc(NC(=O)c2ccncc2)c1)c1ccccc1
Cc1cccc(C(=O)Nc2cccc(NC(=O)c3ccccc3Cl)c2)c1
Cc1ccc(C(=O)Nc2cccc(NC(=O)c3ccccc3)c2)cc1
Cc1cccc(C(=O)Nc2cccc(NC(=O)c3ccccc3C(F)(F)F)c2)c1
Cc1cccc(C(=O)Nc2cccc(NC(=O)c3cccc(C(F)(F)F)c3)c2)c1
O=C(Nc1cccc(NC(=O)c2ccc(F)cc2)c1)c1ccccc1
Cc1cccc(-c2n[nH]c(=S)n2C(C)C2CC3CCC2C3)c1 (stereo not given)
CCOc1ccccc1NC(=O)c1cccc(NC(=O)C2CCCO2)c1 (stereo not given)
O=C(Nc1cccc(NC(=O)c2cccs2)c1)c1ccccc1
CCOc1ccccc1NC(=O)c1cccc(NC(=O)c2ccccc2OC(F)(F)F)c1
CCOc1ccccc1C(=O)Nc1cccc(NC(=O)c2ccccc2OC)c1
CCOc1ccccc1NC(=O)c1cccc(NC(=O)CC2CCCC2)c1
Cc1cccc(C(=O)Nc2ccccc2NC(=O)c2ccccc2)c1
Cc1cccc(C(=O)Nc2cccc(NC(=O)c3ccc(Cl)cc3)c2)c1
CC(C1CC2CCC1C2)n1c(-c2ccco2)n[nH]c1=S (stereo not given)
